This is a sample that favours compounds with a hit; in the whole collection about 9% have one here.
JMJD2A Tudor: inhibitors of human JMJD2A Tudor domain; O75164; AlphaScreen JMJD2A-Tudor / H3K4me3 peptide binding; Potency, µM (top dose mostly 114 µM), inactives show at the highest dose activity change, negative = inhibition, actives largely listed as inhibitors; 390,000 compounds, 4.4% hits; also: % is scaled to controls: 0 for no effect and ±100 for the full control effect; nearly all actives have a fitted effect of over 50% in size
Target sequence (O75164 whole entry, looked up, the tested form may be a part): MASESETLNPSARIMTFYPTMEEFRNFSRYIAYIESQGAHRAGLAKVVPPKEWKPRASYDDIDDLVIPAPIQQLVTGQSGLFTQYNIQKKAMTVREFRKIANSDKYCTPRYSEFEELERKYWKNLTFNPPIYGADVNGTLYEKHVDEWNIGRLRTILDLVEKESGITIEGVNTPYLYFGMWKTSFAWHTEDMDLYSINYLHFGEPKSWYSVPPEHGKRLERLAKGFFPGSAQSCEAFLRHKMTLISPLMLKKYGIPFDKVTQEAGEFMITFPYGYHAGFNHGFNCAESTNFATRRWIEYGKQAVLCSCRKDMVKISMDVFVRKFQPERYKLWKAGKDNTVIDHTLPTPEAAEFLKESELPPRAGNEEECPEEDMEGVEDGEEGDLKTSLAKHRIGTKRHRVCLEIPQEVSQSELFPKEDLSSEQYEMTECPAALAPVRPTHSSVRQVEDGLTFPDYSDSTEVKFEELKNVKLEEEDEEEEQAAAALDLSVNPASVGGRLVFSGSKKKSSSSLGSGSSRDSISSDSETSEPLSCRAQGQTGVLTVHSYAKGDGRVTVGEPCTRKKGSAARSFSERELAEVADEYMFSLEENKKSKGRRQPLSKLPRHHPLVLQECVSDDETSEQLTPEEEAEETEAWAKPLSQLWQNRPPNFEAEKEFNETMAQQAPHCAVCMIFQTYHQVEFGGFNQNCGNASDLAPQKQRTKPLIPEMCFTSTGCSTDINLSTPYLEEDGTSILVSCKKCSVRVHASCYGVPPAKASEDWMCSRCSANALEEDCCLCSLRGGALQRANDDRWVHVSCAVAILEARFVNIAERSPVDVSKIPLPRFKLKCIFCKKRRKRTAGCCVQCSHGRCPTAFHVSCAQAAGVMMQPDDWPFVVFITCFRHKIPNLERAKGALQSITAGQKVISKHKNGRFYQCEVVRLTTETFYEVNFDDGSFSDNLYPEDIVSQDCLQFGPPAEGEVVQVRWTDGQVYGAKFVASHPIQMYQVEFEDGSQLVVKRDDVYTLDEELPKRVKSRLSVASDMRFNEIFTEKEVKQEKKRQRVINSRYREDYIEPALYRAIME
HP1b binding inh: HP1-beta chromodomain-methylated histone interaction inhibition | P83916 | AlphaScreen HP1-beta / biotin-H3K9me3 peptide binding | Potency, µM (doses to about 114 µM), for the others: at the highest dose activity change, negative = inhibition, hits mostly inhibitors | 390,000 compounds, 0.56% hits; also: nearly all actives have a fitted effect of over 70% in size
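HP1-beta protein (50 nM final) preincubated 30 min at room temperature with biotinylated H3(1-18)K9me3 peptide (50 nM) in PBS pH 7.4, 0.01% Tween-20, then compound added for 30 min. AlphaScreen streptavidin donor/nickel chelate acceptor beads (10 ug/mL final), 30 min dark, luminescence read.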
PLK1 PBD block: inhibitors of human PLK1 polo-box domain binding. Plk1 PBD binding of FITC phosphopeptide, fluorescence polarization. AID 720504. P53350. Potency, µM, for inactives: max response, negative = inhibition, usual class: inhibitors. 360,000 compounds, 2.8% hits; also: series mostly up to about 57 µM; % is scaled to controls: 0 for no effect and ±100 for the full control effect; nearly all actives have a fitted effect of over 65% in size
BAZ2B inh: inhibitors of human BAZ2B bromodomain | AlphaScreen BAZ2B-H3K14Ac peptide displacement | 360,000 compounds, 4.4% hits | Q9UIF8 | Potency, µM (top dose mostly 114 µM), inactives show top-dose activity change, negative = inhibition, usual class: inhibitors; also: % is scaled to controls: 0 for no effect and ±100 for the full control effect; nearly all actives have a fitted effect of over 60% in size
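BAZ2B 50 nM plus b-H3(5-23)K14Ac 50 nM, PBS pH 7.4/0.01% Tween-20, 30 min RT; compound added (max 110 uM), 30 min RT; streptavidin donor/Ni-chelate acceptor beads 10 ug/mL final, 20 min dark; AlphaScreen read.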
ALOX12 inh: ALOX12 (human) lipoxygenase inhibition. P18054. purified 12hLO, xylenol orange hydroperoxide absorbance. Potency, µM (top dose mostly 108 µM), inactives show top-dose activity change, negative = inhibition, most hits filed as inhibitors. 580,000 compounds, 1.1% hits; also: % is scaled to controls: 0 for no effect and ±100 for the full control effect
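Purified human 12hLO (150 nM final) in 25 mM Hepes, 0.01% Triton X-100, pH 7.0 was preincubated 15 min at room temperature with compound. Then 40 uM arachidonic acid was added, 30 min. Hydroperoxide was read by Fe-XO absorbance ratio 573/405 nm.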
G9a inh: G9a (human) methyltransferase inhibition; AID 504332; Potency, µM (top dose mostly 102 µM), without a hit: at the highest dose activity, negative = inhibition, usual class: inhibitors; Q96KQ7; G9a H3K9 monomethylation, AlphaScreen, 2 h; 350,000 compounds, 8.8% hits; also: % is scaled to controls: 0 for no effect and ±100 for the full control effect; nearly all actives have a fitted effect of over 75% in size
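AlphaScreen read-out: biotin-H3K9 peptide (500 nM) methylation by 20 nM enzyme with 20 uM SAM, 2 h at room temperature after 15 min compound preincubation; anti-monomethyl H3K9 antibody plus donor/acceptor beads, 10 min dark.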
The depositor's hits bear a star; ? = inconclusive; . = not tested or not shown; ! = not confirmed by another sample; [ ] = dose if it differs, or a comment. Calls follow the shape of the dose curve; as a rule, active = well fitted curve in the direction sought with a large enough effect; inconclusive = small, poorly fitted or top-dose-only effect, or another doubt; inactive = no such curve, though single readings can be large; an effect the other way counts as inactive or inconclusive. Potency is read from the fitted curve at half-maximal effect.

SMILES | JMJD2A Tudor | HP1b binding inh | PLK1 PBD block | BAZ2B inh | ALOX12 inh | G9a inh
COc1ccc(N(C(=O)CNC(=O)c2ccco2)C(C(=O)NC2CCCCC2)c2ccncc2)cc1 (configuration not stated) | 3% | 26% | 8% | 10% | -10% | -3%[59 µM]
CCOC(=O)c1sc2nc3n(c(=O)c2c1C)CCC(C)CC3 (configuration not stated) | -13% | -10% | 30µM* | 11% | ? | 10µM*
CN1CCN(C(=O)c2cc(COc3ccc(F)cc3F)on2)CC1c1ccccc1 (configuration not stated) | . | . | . | . | 11% | .
O=C1CN(c2nc(-c3ccccc3)c3cc(Cl)ccc3n2)c2ccccc2N1 | -4% | 18% | 7% | -3% | ? | 50µM*
COc1ccc(OC)c(S(=O)(=O)Nc2ccc(F)cc2)c1 | -1% | 19% | -2% | -1% | 5%[57.4 µM] | -25%[2.33 µM]
C/C(=N/NC(=S)NCc1ccccc1)c1ccncc1 | . | . | . | . | -5% | .
Cc1ccc([N+](=O)[O-])c2c1C(N1CCCC1)C(C)(C)O2 (configuration not stated) | -31% | 7% | ? | ? | ? | 11µM*
N#Cc1ccc2sn(-c3ccccc3)c(=O)c2c1 | . | . | 2.7µM* | . | 0.35µM* | .
CN(C)CC(C)(C)CNS(=O)(=O)c1cccc(Cl)c1Cl | 50µM* | 26% | -10% | 11% | ? | 8.9µM*
Cn1cnc(S(=O)(=O)N2CCC(C(=O)NCc3ccc(Cl)cc3)CC2)c1 | -3% | 30% | . | -7% | -8% | 10%[59 µM]
CCCc1[nH]c2ccc(C(=O)OC)cc2c1CCC | ? | -3% | -7% | ? | -14% | ?
Cc1ccc(S(=O)(=O)N2CCCC2)cc1[N+](=O)[O-] | -18% | 20% | -7% | 5% | -7% | 33%[59 µM]
O=C(Nc1ccccc1N1CCOCC1)c1cc(Cl)c2c(c1)OCO2 | -10% | 4% | -4% | -5% | 4% | 9%[12.7 µM]
O=C(c1cccc2ccccc12)N1CCN(Cc2c[nH]c3ccccc23)CC1 | . | . | . | . | 1µM* | .
C=C(C)C(=O)Nc1nnc(-c2ccccc2C)s1 | -22% | 11% | -8% | -24% | -16% | -18%
COc1cc(OC)cc(C(=O)NC(=S)N2CCCCCC2)c1 | ? | 10% | -16% | ? | -18% | 6%
CN(Cc1ccncc1)C1CC(=O)N(c2ccc(Cl)cc2)C1=O (configuration not stated) | -21% | 14% | -10% | 11% | -9% | -11%
CN1c2ccsc2C(O)=C(C(=O)Nc2ccccc2)S1(=O)=O | -20% | 25% | -6% | 10% | 39% | -7%[12.7 µM]
Cc1ccc(C2=NS(=O)(=O)N(C)C(C(=O)Nc3ccc4c(c3)OCO4)=C2)cc1 | ? | -11% | -4% | ? | 333% | 79µM*
NC(=O)COC(=O)CCSc1ccc(Cl)cc1 | 3% | 11% | -27% | -14% | 2% | -8%
COc1ccc(/C=C/C(=O)Nc2ccc(OC)nc2)cc1 | -8% | 43% | -1% | -8% | 1% | 21%
COC(=O)c1sc(=S)n(-c2ccccc2)c1C | . | . | . | . | -37% | .
CCc1ccc(/C=C2\SC(=S)N(CCCC(=O)Nc3ccc(C(=O)O)cc3)C2=O)cc1 | 50µM* | ? | ? | 35µM* | -23% | -3%
Cn1ccnc1CN1CCOC[C@H](Oc2ccc(C(F)(F)F)cc2)C1 | . | . | . | . | 12%[176 µM] | .
O=C(CCc1nnc(C2(c3ccc(Cl)cc3)CCC2)o1)NC1CC1 | -21% | 31% | 6% | -21% | 9% | ?
Cn1nc(-c2ccccc2)c(CO)c1Oc1ccc(F)cc1 | 20µM* | -5% | 11µM* | -13% | -5% | 19%
CCOC(=O)C1=C(C)N(CCCCCC(=O)O)C(=O)NC1c1ccccc1Cl (configuration not stated) | -18% | 34% | 2% | ? | -10% | 56µM*
CC1=C(/C=C/C(C)=C\C=C\C(C)=C\C(=O)O)C(C)(C)CCC1 | . | . | . | . | -2%[12.5 µM] | 22µM*!
COC(=O)c1ccc(NC(=S)Nc2ccccc2)cc1 | -17% | 26% | -15% | 2% | -17% | -50%[59 µM]
CCOc1cccc(CN2C[C@@H](NC(=O)COC)C[C@H]2CO)c1 | . | . | . | . | 40% | .

Screening results as filed in PubChem BioAssay.
